Results from the supplement of paper PMC9135407.
Where “and” joins values, the source holds several entries; their conditions need not be identical. Equal values may be shown once. Where a name gives a salt, the structure may show the parent alone. About 620 (11%) of roughly 5,800 compounds showed activity. Many of the other results were omitted from the sample, so actives are more common in it than they were. Unmarked numbers belong to inactive results.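 The calls were made as follows: active = score above a cut-off or among the top three wells of a plate; in these data no inactive exceeds 0.85.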

System: primary human hepatic stellate cells (donor 1)
Assay: scaled lipid accumulation score (0 = DMSO-like, 1 = nortriptyline-like); higher = stronger HSC inactivation (lipid re-accumulation), active = hit call of the paper
Details: 48 h
[1] = library stock concentration: 1 mM
[2] = library stock concentration: 10 mM

For `CCCCC/C=C\C/C=C\C/C=C\C/C=C\CCCC(=O)NCCS(=O)(=O)O` [N-Arachidonoyl Taurine], the “scaled lipid accumulation score” value [1] was 0.01.

In the case of `O=C1C2CCN(CC2)C1(CO)CO` [listing 1 of 2 here], the “scaled lipid accumulation score” value [1] is reported as no more than 0 and the “scaled lipid accumulation score” value [2] is reported as 0.045.

`O=C1C2CCN(CC2)C1(CO)CO` [listing 2 of 2 here] was tested, and the “scaled lipid accumulation score” value (library stock concentration: 27 mM) was 0.911 (active).

With `CC(=O)C1=C(O)[C@@H]2[C@H]3c4c[nH]c5cccc(c45)C[C@H]3C(C)(C)N2C1=O` [Cyclopiazonic Acid] the “scaled lipid accumulation score” value [2] was 0.021.

With `CC(=O)C1=C(O)[C@@H]2[C@H]3c4c[nH]c5cccc(c45)C[C@H]3C(C)(C)N2C1=O` [Cyclopiazonic acid] the “scaled lipid accumulation score” value (library stock concentration: 14.9 mM) was 0.019.

For `BrC1C(Br)C(Br)C(Br)C(Br)C1Br` (stereo not given) [1,2,3,4,5,6-Hexabromocyclohexane], the “scaled lipid accumulation score” value [2] was no more than -0.001.

For `CC1=C2C[C@H]3[C@@H](CC=C4C[C@@H](O)CC[C@@]43C)[C@@H]2CC[C@]12O[C@@H]1C[C@H](C)CN[C@H]1[C@H]2C` [Cyclopamine], the “scaled lipid accumulation score” value (library stock concentration: 12.1 mM) was 0.19.

In the case of `COC(=O)/C=C/C(=O)N[C@@H]1CC[C@@]2(O)[C@H]3Cc4ccc(O)c5c4[C@@]2(CCN3CC2CC2)[C@H]1O5`, the “scaled lipid accumulation score” value [2] is reported as 0.325.

For `COc1ccc2c3c([nH]c2c1)C(C)=NCC3` [Harmaline], the “scaled lipid accumulation score” value [2] was 0.389.

With `CC1=NCCc2c1[nH]c1cc(O)ccc21` [Harmalol hydrochloride] the “scaled lipid accumulation score” value [2] was no more than 0.

With `CC1=NCCc2c1[nH]c1cc(O)ccc21.Cl.O.O` [Harmalol hydrochloride dihydrate] the “scaled lipid accumulation score” value was 0.979 (active).

In the case of `COc1ccc2c3c([nH]c2c1)C(C)=NCC3` [Harmaline hydrochloride dihydrate], the “scaled lipid accumulation score” value is reported as 0.371.

With `COC1=C[C@@H]2C3=C([C@@H]2C1=O)[C@@H](NC(C)=O)CCc1cc(OC)c(OC)c(OC)c13` [Lumicolchicine gamma] the “scaled lipid accumulation score” value was no more than 0.

In the case of `c1ccc(C2CNCc3ccccc32)cc1` (stereo not given) [4-Phenyl-1,2,3,4-tetrahydroisoquinoline hydrochloride], the “scaled lipid accumulation score” value [2] is reported as 0.217.

`c1ccc(CCCN2CCN(CCOC(c3ccccc3)c3ccccc3)CC2)cc1` was tested, and the “scaled lipid accumulation score” value [2] was ≤ -0.07 and 0.566.

`Clc1ccc(C(OCCN2CCCCC2)c2ccccc2)cc1` (stereo not given) [Cloperastine hydrochloride] was tested, and the “scaled lipid accumulation score” value was 0.488 and the “scaled lipid accumulation score” value [2] was 0.544.

`Cl.Cl.Fc1ccc(C(OCCN2CCN(CCCc3ccccc3)CC2)c2ccc(F)cc2)cc1` [listing 1 of 2 here] was tested, and the “scaled lipid accumulation score” value [2] was 0.942 (active).

`Fc1ccc(C(OCCN2CCN(C/C=C/c3ccccc3)CC2)c2ccc(F)cc2)cc1` was tested, and the “scaled lipid accumulation score” value [2] was 0.507.

For `Cl.Cl.Fc1ccc(C(OCCN2CCN(CCCc3ccccc3)CC2)c2ccc(F)cc2)cc1` [listing 2 of 2 here], the “scaled lipid accumulation score” value was 0.864 (active).

For `Fc1ccc(C(OCCN2CCN(CCCc3ccccc3)CC2)c2ccc(F)cc2)cc1`, the “scaled lipid accumulation score” value [2] was no more than -0.061.

In the case of `CC(N)Cc1cccc(C(F)(F)F)c1` (single isomer, unassigned; (+)) [(+)-Norfenfluramine hydrochloride], the “scaled lipid accumulation score” value [2] is reported as 0.072.

With `CC(=O)[O][Hg][c]1ccccc1` [Phenylmercuric acetate] the “scaled lipid accumulation score” value (library stock concentration: 5.9 mM) was 0.512 and the “scaled lipid accumulation score” value [2] was 0.358.

With `O=[N+]([O-])OCC(CO[N+](=O)[O-])O[N+](=O)[O-]` [Nitroglycerin] the “scaled lipid accumulation score” value (library stock concentration: 8.8 mM) was 0.395.

`CCCCC/C=C\C/C=C\C/C=C\C/C=C\CCCC(=O)NCCc1ccc(O)c(O)c1` [N-Arachidonoyl Dopamine] was tested, and the “scaled lipid accumulation score” value [1] was no more than 0.

With `CCCCC/C=C\C/C=C\C/C=C\C/C=C\CCCC(=O)N[C@H](C)COP(=O)(O)O` [R-1 Methanandamide Phosphate] the “scaled lipid accumulation score” value [1] was no more than 0.

In the case of `Cc1[nH]c2ccc(Cl)cc2c1C1=CCNCC1.Cl`, the “scaled lipid accumulation score” value [2] is reported as 1.1 (active).

With `C#CCOC(=O)C1=CCCN(C)C1` [Arecaidine propargyl ester hydrobromide] the “scaled lipid accumulation score” value [2] was no more than 0.

With `C#CCOC(=O)C1=CCCN(C)C1` [Arecaidine propargyl ester tosylate] the “scaled lipid accumulation score” value [2] was no more than 0.

With `C[C@]12CCC(=O)C=C1CC[C@@H]1[C@@H]2CC[C@@]2(C)[C@H]1CC[C@]2(C)O` [Methyltestosterone] the “scaled lipid accumulation score” value [2] was 0.073.

`Cc1nccc2c1[nH]c1cc(O)ccc12` [Harmol hydrochloride] was tested, and the “scaled lipid accumulation score” value [2] was no more than 0.

With `COc1ccc2c(c1)[nH]c1c(C)nccc12.Cl` [Harmine hydrochloride] the “scaled lipid accumulation score” value was 0.89 (active).

With `Cc1nccc2c1[nH]c1ccccc12` [Harmane hydrochloride] the “scaled lipid accumulation score” value was 0.089.

For `Cc1nccc2c1[nH]c1ccccc12` [Harmane], the “scaled lipid accumulation score” value [2] was 0.671.

In the case of `COc1ccc2c(c1)[nH]c1c(C)nccc12` [Harmine] [listing 1 of 2 here], the “scaled lipid accumulation score” value [1] is reported as 0.141 and the “scaled lipid accumulation score” value [2] is reported as 0.762.

In the case of `COc1ccc2[nH]c3c(c2c1)CCN=C3C` [Methoxy-6-harmalan], the “scaled lipid accumulation score” value is reported as 0.039.

`COc1ccc2c(c1)[nH]c1c(C)nccc12` [Harmine] [listing 2 of 2 here] was tested, and the “scaled lipid accumulation score” value (library stock concentration: 9.4 mM) was 0.851 (active).
